Reference: paper PMC5913336, “True equilibrium measurement of transcription factor-DNA binding affinities using automated polarization microscopy”
pKd: −log10 of the molar value.

Each sequence was assayed against T1, Eip93f (Drosophila melanogaster, UniProt Q9VD60 752-830) (assay: FP; 33 mM phosphate pH 7.0, 90 mM NaCl, 0.01% Tween 20, 0.1 mM DTT, 0.5% agarose; room temperature). Details: tags: N-GST (pGEX-6P-1, kept); dsDNA, one strand shown.
T1 sequence: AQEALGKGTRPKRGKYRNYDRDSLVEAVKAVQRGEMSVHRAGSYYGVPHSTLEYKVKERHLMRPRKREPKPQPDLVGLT

Sequence	binding signal
CATAGGCGAAAATCG	3.03 Kd / Kd of best base at the position
CGTAGCCGAAAATCG	1.39 Kd / Kd of best base at the position
AATAGCCGAAAATCG	1.22 Kd / Kd of best base at the position
CATAGCCGAAATTCG	1.52 Kd / Kd of best base at the position
CATGGCCGAAAATCG	1.39 Kd / Kd of best base at the position
CATAGCCGATAATCG	12.1 Kd / Kd of best base at the position

The sequences below were run against T2, Br (Drosophila melanogaster, UniProt Q24206 697-775) in the same assay as above. Details: tags: N-GST (pGEX-6P-1, kept); dsDNA, one strand shown.
T2 sequence: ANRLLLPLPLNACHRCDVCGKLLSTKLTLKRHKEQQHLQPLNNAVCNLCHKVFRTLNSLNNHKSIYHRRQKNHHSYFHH

Sequence	binding signal	pKd
GGAATGAGAAAAC	> 1590 Kd / Kd of best base at the position	
GGAATTAGAAAGC	1.36 Kd / Kd of best base at the position	
GGAATTAGCAAAC	6.43 Kd / Kd of best base at the position	
GGCATTAGAAAAC	2.73 Kd / Kd of best base at the position	
CGAATTAGAAAAC	1.68 Kd / Kd of best base at the position	
GGAACTAGAAAAC	4.4 Kd / Kd of best base at the position	
GGGATTAGAAAAC	1.54 Kd / Kd of best base at the position	
GGAAATAGAAAAC	7.11 Kd / Kd of best base at the position	
GGAATTAGATAAC	1.59 Kd / Kd of best base at the position	
GGAATTAGAGAAC	2.43 Kd / Kd of best base at the position	
GGAATTAGAAGAC	1.24 Kd / Kd of best base at the position	
GAAATTAGAAAAC	2.08 Kd / Kd of best base at the position	
GCAATTAGAAAAC	3.05 Kd / Kd of best base at the position	
GGAAGTAGAAAAC	40.3 Kd / Kd of best base at the position	
GGAATAAGAAAAC	> 1590 Kd / Kd of best base at the position	
GGACTTAGAAAAC	2.43 Kd / Kd of best base at the position	
GGAATCAGAAAAC	> 1590 Kd / Kd of best base at the position	

Sequence	binding signal	pKd
GGAGTTAGAAAAC	2.41 Kd / Kd of best base at the position	
GGAATTAGACAAC	3.07 Kd / Kd of best base at the position	
GGAATTAGAACAC	1.98 Kd / Kd of best base at the position	
GGAATTAAAAAAC	> 1590 Kd / Kd of best base at the position	
GGAATTAGAAAAA	1.22 Kd / Kd of best base at the position	
GGAATTAGAAAAC		~8.20
GGAATTAGAAAAT	1.5 Kd / Kd of best base at the position	
GGATTTAGAAAAC	2.42 Kd / Kd of best base at the position	
GGAATTAGAATAC	1.82 Kd / Kd of best base at the position	
GGAATTAGAAAAG	1.23 Kd / Kd of best base at the position	
AGAATTAGAAAAC	1.96 Kd / Kd of best base at the position	
GGTATTAGAAAAC	2.13 Kd / Kd of best base at the position	
GGAATTTGAAAAC	23.5 Kd / Kd of best base at the position	
GGAATTGGAAAAC	438 Kd / Kd of best base at the position	
TGAATTAGAAAAC	2.02 Kd / Kd of best base at the position	
GGAATTAGGAAAC	2.63 Kd / Kd of best base at the position	
